In assay [1] the target is Progesterone receptor (Homo sapiens) (UniProt P06401). The experiment in a line: qHTS assay to identify small molecule agonists of the progesterone receptor (PR) signaling pathway (AID 1346784; calls by dose curve; further: nearly all actives have a fitted effect of over 30% in size). Summed up:
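PR-UAS-bla HEK 293T cells carrying a UAS-driven beta-lactamase reporter were seeded in medium with 2% charcoal-stripped FBS, preincubated 6 hr at 37C, then exposed to compounds in DMSO for 16 hr; agonism was read by LiveBLAzer B/G FRET fluorescence.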
Background: qHTS replaces the single test concentration by a dilution series.

For assay [2] the target is unchanged. The experiment in a line: qHTS assay to identify small molecule antagonists of the progesterone receptor (PR) signaling pathway (AID 1346795; active means well fitted inhibition curve with a large enough effect in the signal ratio in the repeat runs, not every such curve was filed as active; the % refers to the signal ratio; further: potency means the concentration at half of the fitted maximal effect). The essentials:
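PR-UAS-bla HEK293T cells carrying a UAS-driven beta-lactamase reporter were plated in medium with 2% charcoal-stripped FBS and rested 6 hr at 37C. Compounds were added with 1 nM R5020 (final) for 16 hr, then FRET substrate loaded 2 hr at room temperature.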

The nature of assay [3]: qHTS assay to identify small molecule antagonists of the progesterone receptor (PR) signaling pathway - cell viability counter screen (AID 1346798). Further: nearly all actives have a fitted effect of over 50% in size. Further: potency means the concentration at half of the fitted maximal effect. Summed up: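 PR-UAS-bla HEK293T cells in medium with 2% charcoal-stripped FBS were treated with compounds plus R5020 for 16 hr at 37C. Cell viability was then read by CellTiter-Glo luminescence after 30 min at room temperature in the same wells.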

Assay [4] is described as follows: qHTS assay to identify small molecule agonists of the progesterone receptor (PR) signaling pathway - cell viability counter screen (AID 1346799; calls by dose curve; further: nearly all actives have a fitted effect of over 45% in size; further: potency means the concentration at half of the fitted maximal effect). The essentials: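 PR-UAS-bla HEK293T cells, 3,000 per well in medium with 2% charcoal-stripped FBS, were preincubated 6 hr at 37C, then exposed to compounds for 16 hr; viability was read as CellTiter-Glo luminescence after 30 min at room temperature.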

Assay [5] can be described thus: qHTS assay to identify small molecule antagonists of the TGF-beta/Smad signaling pathway - cell viability counter screen (AID 1346824). Further: nearly all actives have a fitted effect of over 50% in size. The essentials: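 Cytotoxicity counter-screen run in the same wells as the beta-lactamase Smad reporter read: CellTiter-Glo luminescence after 30 min at room temperature. HEK 293T SBE-bla cells had 5 hr compound exposure at 37 C with TGF-beta1 (0.25 ng/mL stock).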

A short description of assay [6]: qHTS assay to identify small molecule agonists of the TGF-beta/Smad signaling pathway - cell viability counter screen (AID 1346829). Further: top concentration of the series differs between compounds; nearly all actives have a fitted effect of over 45% in size. Summed up: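 In parallel with the Smad reporter read, viability of HEK 293T cells stably carrying SBE-bla is quantified by ATP luminescence following 5 hr compound treatment.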
Assay [7] in a line: qHTS assay to identify small molecule agonists of the TGF-beta/Smad signaling pathway (AID 1346859; active means well fitted activation curve with a large enough effect in the signal ratio in the repeat runs, not every such curve was filed as active; the % refers to the signal ratio; further: series mostly up to about 77 µM). The essentials: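 HEK 293T cells stably carrying a beta-lactamase reporter driven by the Smad binding element were seeded overnight, exposed to DMSO-dissolved compounds for 5 hr at 37 C, 5% CO2, then loaded with FRET substrate for 2 hr at room temperature.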
Assay [8] in a line: Human pregnane X receptor (PXR) small molecule agonists, qHTS cell viability counter screen (AID 1346977). Further: nearly all actives have a fitted effect of over 50% in size. Further: potency means the concentration at half of the fitted maximal effect. The essentials:
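PXR-Luc HepG2 cells in medium with 5% charcoal-stripped FBS were pre-incubated 5hr, then exposed to compounds for 24hr at 37C. Viability was read in the same wells by CellTiter-Fluor fluorescence, reagent added after 23hr with a 1hr incubation.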

Assay [9] is described as follows: Caspase-3/7 induction in HepG2 cells by small molecules, qHTS assay (AID 1346978). Further: nearly all actives have a fitted effect of over 15% in size. Further: potency means the concentration at half of the fitted maximal effect. Summed up: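 Caspase-3/7 induction was measured by Caspase-Glo 3/7 luminescence (30 min, room temperature) after a 17 hr compound exposure of wild-type HepG2 cells seeded at 2,000 per well and pre-incubated 5 hr.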
Assay [10] is described as follows: Caspase-3/7 induction in CHO-K1 cells by small molecules, qHTS cell viability counter screen (AID 1346979). Further: nearly all actives have a fitted effect of over 35% in size. Further: potency means the concentration at half of the fitted maximal effect. The essentials:
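Wild-type CHO-K1 cells were seeded at 1,500 per well, rested 5hr at 37 C, then exposed to compounds in DMSO. After 16hr, CellTiter-Fluor reagent was added and fluorescence read 1hr later as the viability measure.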

A short description of assay [11]: Caspase-3/7 induction in CHO-K1 cells by small molecules, qHTS assay (AID 1346980). Further: nearly all actives have a fitted effect of over 15% in size. The essentials: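 Luminescent Caspase-Glo 3/7 read (30min, room temperature) quantified apoptosis induction. Cells were wild-type CHO-K1, treated with compound for 17hr at 37 C and 5% CO2.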
Assay [12] concerns the target Nuclear receptor subfamily 1 group I member 2 (Homo sapiens) (UniProt O75469). Briefly: Human pregnane X receptor (PXR) small molecule agonists, qHTS assay (AID 1346982). Further: nearly all actives have a fitted effect of over 35% in size. Summed up: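 Cells: HepG2 stably carrying PXR-Luc. Medium held 5% charcoal-stripped FBS. Compounds in DMSO added after 5 hr plating, incubated 24 hr, then luminescence quantified with ONE-Glo.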
The target in assay [13] is Cytochrome P450 2D6 (Homo sapiens) (UniProt P10635). Briefly: Cytochrome P450 Family 2 Subfamily D Member 6 (CYP2D6) small molecule antagonists: luciferase reporter qHTS assay (AID 1671196). Further: nearly all actives have a fitted effect of over 50% in size. Further: potency means the concentration at half of the fitted maximal effect. The essentials:
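Enzyme and proluciferin substrate were first combined with test chemical for 10 min at room temperature. Adding NADPH regeneration solution started a 1 h reaction, stopped with luciferin detection reagent and read by luminescence 20 min later.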
(In general: In a reporter assay the amount or activity of a reporter protein is the signal.)

For assay [14], the target named is Cytochrome P450 2C19 (Homo sapiens) (UniProt P33261). Briefly: Cytochrome P450 Family 2 Subfamily C Member 19 (CYP2C19) small molecule antagonists: luciferase reporter qHTS assay (AID 1671197). Further: nearly all actives have a fitted effect of over 65% in size. Further: potency means the concentration at half of the fitted maximal effect. Summed up: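 Compounds were tested on CYP2C19 activity via proluciferin conversion to luciferin. The 37C, 1 h reaction followed NADPH addition; detection reagent stopped it.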
Sequence of Cytochrome P450 2C19 (Homo sapiens) (P33261 whole entry, looked up): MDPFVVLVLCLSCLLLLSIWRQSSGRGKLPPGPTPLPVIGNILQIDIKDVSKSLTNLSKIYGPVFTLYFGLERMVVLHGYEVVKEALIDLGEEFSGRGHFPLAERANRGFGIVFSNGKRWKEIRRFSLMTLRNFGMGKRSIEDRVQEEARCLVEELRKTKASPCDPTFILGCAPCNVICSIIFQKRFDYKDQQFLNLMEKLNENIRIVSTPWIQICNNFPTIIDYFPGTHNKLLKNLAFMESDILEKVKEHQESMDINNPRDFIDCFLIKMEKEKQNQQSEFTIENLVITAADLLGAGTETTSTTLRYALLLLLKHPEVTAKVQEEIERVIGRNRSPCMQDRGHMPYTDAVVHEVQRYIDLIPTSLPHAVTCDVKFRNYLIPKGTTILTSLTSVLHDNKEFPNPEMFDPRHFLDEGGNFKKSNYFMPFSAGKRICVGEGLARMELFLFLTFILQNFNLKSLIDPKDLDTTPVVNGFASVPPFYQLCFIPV

Assay [15] can be described thus: Caspase-3/7 induction in HepG2 cells by small molecules, qHTS cell viability counter screen (AID 1346981). Further: nearly all actives have a fitted effect of over 30% in size. Further: potency means the concentration at half of the fitted maximal effect. Summed up: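 Cell viability is measured as a cytotoxicity counter screen alongside the Caspase-Glo 3/7 readout in identical wells. Wild-type HepG2 cells are treated with test compounds for 16 hr at 37 C before CellTiter-Fluor addition and a 1-hr incubation.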

The target of assay [16] is Thyrotropin-releasing hormone receptor (Homo sapiens) (UniProt P34981). The experiment in a line: qHTS assay to identify small molecule antagonists of the thyrotropin-releasing hormone receptor (TRHR) signaling pathway (AID 1346877; active means well fitted inhibition curve with a large enough effect in the repeat runs, not every such curve was filed as active; further: series mostly up to about 51 µM). Summed up: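 Antagonism is measured as suppression of the calcium response to 1 nM TRH in TRHR-HEK293 cells that have been dye-loaded for 2 h at 37 °C after overnight plating. Each compound is tested at 15 concentrations in triplicate.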
Sequence of Thyrotropin-releasing hormone receptor (Homo sapiens) (P34981 whole entry, looked up): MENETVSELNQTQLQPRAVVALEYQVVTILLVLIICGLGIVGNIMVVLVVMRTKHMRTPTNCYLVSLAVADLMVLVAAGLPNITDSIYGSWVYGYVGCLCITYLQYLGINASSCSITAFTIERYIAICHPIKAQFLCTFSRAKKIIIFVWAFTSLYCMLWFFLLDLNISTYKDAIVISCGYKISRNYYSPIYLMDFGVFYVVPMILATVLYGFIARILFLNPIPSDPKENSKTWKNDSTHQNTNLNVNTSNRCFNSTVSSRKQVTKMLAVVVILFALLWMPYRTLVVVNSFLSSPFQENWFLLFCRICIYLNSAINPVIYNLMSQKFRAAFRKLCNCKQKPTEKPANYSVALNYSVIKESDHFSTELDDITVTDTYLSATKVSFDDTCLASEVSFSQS

For assay [17] the target is unchanged. Briefly: qHTS assay to identify small molecule agonists of the thyrotropin-releasing hormone receptor (TRHR) signaling pathway (AID 1346891; calls by dose curve; further: series mostly up to about 58 µM). The essentials: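 TRHR-expressing HEK293 cells were plated 18 h at 37 °C/5% CO2, loaded with calcium dye 2 h at 37 °C, then given compound in DMSO; fluorescence was read kinetically for 3 min at 1 s intervals.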

Data on 13 molecules can be found in PubChem BioAssay (Tox21).

Each structure is given as a SMILES string. A number with no mark means an inactive call. Results filed as inconclusive are left out. Active and inactive are the calls of the source. Unless noted, the call rests on the fitted dose curve; in most records, active means well fitted curve in the direction sought with a large enough effect in the repeat runs; inconclusive means weak or mixed curves; inactive means no such curve, though single readings can be large; an effect the other way counts as inactive or inconclusive.

Sequence of Nuclear receptor subfamily 1 group I member 2 (Homo sapiens) (O75469 whole entry, looked up): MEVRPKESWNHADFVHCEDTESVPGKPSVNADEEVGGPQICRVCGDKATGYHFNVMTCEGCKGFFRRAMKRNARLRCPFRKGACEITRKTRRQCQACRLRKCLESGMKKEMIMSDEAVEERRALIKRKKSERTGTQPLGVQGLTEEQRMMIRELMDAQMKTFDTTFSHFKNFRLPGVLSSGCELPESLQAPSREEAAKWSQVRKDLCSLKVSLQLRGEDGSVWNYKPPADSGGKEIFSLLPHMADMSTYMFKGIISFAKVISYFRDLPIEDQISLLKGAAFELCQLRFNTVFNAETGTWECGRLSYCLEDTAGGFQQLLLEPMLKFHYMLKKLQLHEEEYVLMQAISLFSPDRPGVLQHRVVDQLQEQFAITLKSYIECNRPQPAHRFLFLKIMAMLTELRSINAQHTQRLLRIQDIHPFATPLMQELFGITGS
Sequence of Cytochrome P450 2D6 (Homo sapiens) (P10635 whole entry, looked up): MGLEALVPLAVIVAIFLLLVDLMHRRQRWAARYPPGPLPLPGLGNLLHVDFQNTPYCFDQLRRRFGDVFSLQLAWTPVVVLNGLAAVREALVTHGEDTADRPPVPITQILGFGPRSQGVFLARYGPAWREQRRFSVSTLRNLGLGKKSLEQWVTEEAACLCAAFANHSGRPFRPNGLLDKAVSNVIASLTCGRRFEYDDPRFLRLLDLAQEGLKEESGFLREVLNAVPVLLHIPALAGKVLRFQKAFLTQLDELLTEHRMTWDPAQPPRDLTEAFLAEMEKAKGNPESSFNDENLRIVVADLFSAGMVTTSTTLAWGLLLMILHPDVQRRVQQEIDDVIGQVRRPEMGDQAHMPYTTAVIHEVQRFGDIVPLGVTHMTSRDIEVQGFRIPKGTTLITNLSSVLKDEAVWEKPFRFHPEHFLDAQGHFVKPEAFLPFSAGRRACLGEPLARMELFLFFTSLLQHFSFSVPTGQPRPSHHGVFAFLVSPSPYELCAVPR
Sequence of Progesterone receptor (Homo sapiens) (P06401 whole entry, looked up): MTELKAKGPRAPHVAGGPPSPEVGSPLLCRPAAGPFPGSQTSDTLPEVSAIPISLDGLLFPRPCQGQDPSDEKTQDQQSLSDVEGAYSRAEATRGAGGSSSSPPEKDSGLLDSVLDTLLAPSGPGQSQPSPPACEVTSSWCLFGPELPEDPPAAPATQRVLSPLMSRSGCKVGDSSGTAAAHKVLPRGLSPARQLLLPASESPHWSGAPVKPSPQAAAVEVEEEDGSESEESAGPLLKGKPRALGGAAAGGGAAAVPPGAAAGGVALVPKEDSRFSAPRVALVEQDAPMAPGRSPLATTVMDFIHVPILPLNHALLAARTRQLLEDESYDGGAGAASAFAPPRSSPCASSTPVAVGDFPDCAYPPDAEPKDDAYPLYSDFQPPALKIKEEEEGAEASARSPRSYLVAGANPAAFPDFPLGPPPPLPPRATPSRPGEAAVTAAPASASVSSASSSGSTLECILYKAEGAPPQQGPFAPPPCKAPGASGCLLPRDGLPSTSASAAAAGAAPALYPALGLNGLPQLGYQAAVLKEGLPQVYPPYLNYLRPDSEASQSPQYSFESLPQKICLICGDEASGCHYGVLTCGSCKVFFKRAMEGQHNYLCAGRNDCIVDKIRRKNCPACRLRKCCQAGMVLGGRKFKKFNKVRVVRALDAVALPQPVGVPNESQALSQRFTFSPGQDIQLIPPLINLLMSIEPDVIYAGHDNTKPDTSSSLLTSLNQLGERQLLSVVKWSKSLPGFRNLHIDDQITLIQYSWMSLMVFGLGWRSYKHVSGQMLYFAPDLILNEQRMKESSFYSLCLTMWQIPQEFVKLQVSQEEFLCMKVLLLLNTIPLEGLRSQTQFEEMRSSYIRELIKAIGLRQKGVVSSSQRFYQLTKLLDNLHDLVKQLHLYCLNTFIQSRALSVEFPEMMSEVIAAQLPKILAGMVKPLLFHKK

On to `CCCCCCCC(OC)OC`, for which the call in assay [1] was inactive. Besides, the Potency result in assay [2], in assay [3], in assay [4], in [5], in assay [6] and in assay [7] was “inactive” in each case. In addition, the Potency entry in assay [8], in assay [9], in assay [10], in assay [11], in assay [12] and in assay [13] was “inactive” in each case. In assay [14], the Potency entry was “inactive”.
Turning to `CCCCCCCC(C)=O`, in [1], the call was inactive. For the same molecule, the Potency entry in [2], in assay [3], in [4], in assay [6], in assay [7] and in assay [8] was “inactive” in each case. Moreover, the Potency entry in assay [9], in assay [10], in assay [11], in assay [15], in [12] and in [13] was “inactive” throughout. For the same molecule, in assay [14], the Potency result is “inactive”.
Take `Clc1cc(Cl)c(-c2c(Cl)c(Cl)cc(Cl)c2Cl)cc1Cl`: in assay [1], the molecule was called inactive. Also, the Potency result in assay [2], in [3], in assay [4], in assay [5], in assay [6] and in assay [7] was “inactive” in each case. Besides, the Potency result in assay [8], in assay [10], in [11], in assay [15], in [12] and in assay [14] was “inactive” each time.
In the case of `CC(C)=C1CC[C@@H](C)CC1=O`, the call in assay [1] was inactive. The Potency entry in assay [2], in [3], in assay [4], in assay [5], in [6] and in assay [7] was “inactive” throughout. Moreover, the Potency entry in assay [8], in [9], in assay [10], in [11], in [15] and in [13] was “inactive” throughout.
As for `O=C1NC2CCCCN2C12CCN(CCCN1c3ccccc3CCc3ccc(Cl)cc31)CC2` (centres undefined), the call in assay [1] was inactive. Besides, the Potency in [2] was 26.6 µM (active); in assay [3], 26.6 µM (active); in assay [4], 23.7 µM (active); in [8], 26.6 µM (active); in assay [9] it was 29.8 µM (active); in assay [10], 26.6 µM (active). Further, the Potency is 29.8 µM (active) in assay [15] and 7.76 µM (active) in assay [13]. Besides, the Potency entry in assay [5], in [16] and in [12] was “inactive” each time.
With `SCCCCCCCCS`, in [1], the call was inactive. Also, the Potency result in assay [2], in [3], in assay [4], in assay [5], in [6] and in assay [7] was “inactive” in each case. The Potency result in [8], in assay [9], in assay [10], in assay [12], in assay [13] and in [14] was “inactive” throughout.
For the molecule `CC1CNCC(C)O1` (centres undefined), the result in assay [1] was inactive. The Potency entry in assay [2], in assay [3], in assay [4], in assay [5], in [6] and in assay [7] was “inactive” in each case. The Potency result in [8], in assay [9], in assay [10], in assay [11], in [12] and in assay [13] was “inactive” throughout.
Turning to `c1ccc2c(c1)CCC2`, in [1], the molecule was classed as inactive. In addition, the Potency result in assay [2], in [3], in assay [4], in assay [6], in assay [7] and in assay [16] was “inactive” in each case. The Potency result in [8], in [9], in assay [10], in assay [11], in [15] and in [12] was “inactive” each time. For the same molecule, the Potency entry in assay [13] was “inactive”.
In the case of `C=CC/C=C/C/C=C/C/C=C/C`, in assay [1], the molecule was called inactive. Besides, the Potency result in [2], in assay [3], in [4], in assay [6], in [7] and in assay [16] was “inactive” throughout. Further, the Potency result in [17], in assay [8], in [9], in assay [10], in assay [11] and in assay [15] was “inactive” each time. Also, the Potency entry in [12], in assay [13] and in assay [14] was “inactive” in each case.
As for `CCCC(O)C(O)CO` (centres undefined), in assay [1], the molecule was classed as inactive. The Potency entry in assay [2], in [3], in [4], in assay [6], in assay [7] and in assay [8] was “inactive” in each case. For the same molecule, the Potency entry in [9], in assay [10], in [15], in [12] and in assay [14] was “inactive” throughout.
Take `OCCCS`: in [1], the call was inactive. Besides, the Potency entry in [2], in assay [3], in [4], in assay [5], in assay [6] and in [7] was “inactive” in each case. Also, the Potency result in assay [8], in [9], in assay [15], in assay [12], in [13] and in assay [14] was “inactive” each time.
In the case of `c1ccc(Sc2ccccc2)cc1`, the result in assay [1] was inactive. Also, the Potency result in assay [2], in assay [3], in assay [4], in assay [5], in assay [6] and in assay [7] was “inactive” in each case. Moreover, the Potency entry in assay [8], in assay [9], in assay [10], in assay [12] and in assay [13] was “inactive” throughout. For the same molecule, in [14], the Potency is 7.1 µM (active).
On to `CCc1cccc(CC)c1N(COC)C(=O)CS(=O)(=O)O`, for which the call in [1] was inactive. The Potency result in assay [2], in [3], in assay [4], in assay [6], in assay [7] and in [16] was “inactive” throughout. The Potency result in [17], in [8], in assay [9], in assay [10], in assay [15] and in assay [12] was “inactive” throughout. The Potency result in assay [14] was “inactive”.
